# An excerpt weighted towards active compounds, which were near 10% of everything screened.
# BAZ2B inh = BAZ2B (human) inhibition. Q9UIF8. AlphaScreen BAZ2B-H3K14Ac peptide displacement. Potency, µM (highest dose often 114 µM), for inactives: at the highest dose activity change, negative = inhibition, hits mostly inhibitors. 4.4% of 360,000 active. AID 504333; further: on the % scale 0 is the no-effect control and ±100 the full control effect; nearly all actives have a fitted effect of over 60% in size
#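 Protein-peptide AlphaScreen: BAZ2B 50 nM, b-H3K14Ac 50 nM, 1x PBS pH 7.4 + 0.01% Tween-20. Preincubation 30 min RT; cpd 30 min RT (top 110 uM); beads 20 min RT, light-protected.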
# JMJD2A Tudor = blocks the human JMJD2A Tudor domain. O75164. AlphaScreen JMJD2A-Tudor / H3K4me3 peptide binding. Potency, µM (doses to about 114 µM), inactives show at the highest dose activity change, negative = inhibition, actives largely listed as inhibitors. 4.4% of 390,000 active. AID 504339; further: on the % scale 0 is the no-effect control and ±100 the full control effect; nearly all actives have a fitted effect of over 50% in size
# Target sequence (O75164 whole entry, looked up, the tested form may be a part): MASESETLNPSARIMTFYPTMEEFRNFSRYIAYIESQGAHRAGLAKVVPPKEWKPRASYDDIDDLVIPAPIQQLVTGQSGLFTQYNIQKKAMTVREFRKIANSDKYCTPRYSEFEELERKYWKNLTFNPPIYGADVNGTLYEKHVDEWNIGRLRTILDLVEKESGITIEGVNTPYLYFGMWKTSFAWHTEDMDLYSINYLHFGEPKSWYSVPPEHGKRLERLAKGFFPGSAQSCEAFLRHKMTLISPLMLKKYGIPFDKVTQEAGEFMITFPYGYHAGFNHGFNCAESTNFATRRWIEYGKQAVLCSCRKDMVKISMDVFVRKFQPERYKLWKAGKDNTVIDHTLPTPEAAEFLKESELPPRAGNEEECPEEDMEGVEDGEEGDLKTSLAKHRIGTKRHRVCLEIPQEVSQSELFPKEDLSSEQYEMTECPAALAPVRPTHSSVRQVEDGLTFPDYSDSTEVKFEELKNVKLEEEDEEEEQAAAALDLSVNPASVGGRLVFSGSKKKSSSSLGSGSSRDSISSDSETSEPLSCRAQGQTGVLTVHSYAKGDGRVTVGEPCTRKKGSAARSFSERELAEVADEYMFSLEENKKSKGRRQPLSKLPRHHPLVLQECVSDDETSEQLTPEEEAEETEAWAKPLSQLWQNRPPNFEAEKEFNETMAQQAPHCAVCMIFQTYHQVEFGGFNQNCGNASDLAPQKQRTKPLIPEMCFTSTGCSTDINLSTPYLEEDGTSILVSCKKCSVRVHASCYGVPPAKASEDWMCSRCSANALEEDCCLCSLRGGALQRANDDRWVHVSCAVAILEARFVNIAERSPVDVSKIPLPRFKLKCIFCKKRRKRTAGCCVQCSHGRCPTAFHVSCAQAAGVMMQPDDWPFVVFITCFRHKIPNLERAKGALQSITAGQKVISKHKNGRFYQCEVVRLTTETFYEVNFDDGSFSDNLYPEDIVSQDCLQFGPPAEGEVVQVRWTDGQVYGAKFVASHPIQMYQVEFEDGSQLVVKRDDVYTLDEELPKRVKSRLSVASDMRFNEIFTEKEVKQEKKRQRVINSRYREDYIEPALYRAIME
# GLS inh = blocks human kidney-isoform glutaminase activity. GLS enzymatic activity, qHTS titration. 0.21% of 410,000 active. AID 624170. Potency, µM (series often up to 45.5 µM), inactives show top-dose activity change, negative = inhibition, actives largely listed as inhibitors; further: on the % scale 0 is the no-effect control and ±100 the full control effect
#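 Coupled fluorescence readout: glutamate oxidase/HRP/Amplex Red detect glutamate formed by hKGA from L-glutamine (1 mM solution added). Buffer 45 mM KH2PO4 pH 8.2, 0.02% Tween-20; reads at t0 and 30 min RT.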
# HP1b binding inh = inhibitors of HP1-beta chromodomain binding to methylated histone tails; P83916; Potency, µM (doses to about 114 µM), inactives show at the highest dose activity change, negative = inhibition, usual class: inhibitors; 0.56% of 390,000 active; AID 540317; AlphaScreen HP1-beta / biotin-H3K9me3 peptide binding; further: nearly all actives have a fitted effect of over 70% in size
#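 Compound inhibition of the preformed complex between 50 nM HP1-beta and 50 nM biotinylated H3K9me3 peptide was read by AlphaScreen. Buffer was PBS pH 7.4 with 0.01% Tween-20. Incubations ran 30 min at room temperature, with 10 ug/mL donor/acceptor beads.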
# G9a block = G9a (human) methyltransferase inhibition. Potency, µM (titrated, usually from 102 µM), without a hit: at the top dose activity, negative = inhibition, actives largely listed as inhibitors. G9a H3K9 monomethylation, AlphaScreen, 2 h. 8.8% of 350,000 active. Q96KQ7; further: on the % scale 0 is the no-effect control and ±100 the full control effect; nearly all actives have a fitted effect of over 75% in size
#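 G9a (20 nM) preincubated 15 min RT with compounds, then 500 nM biotinylated H3K9 peptide and 20 uM SAM added; 2 h RT reaction. Monomethyl-H3K9 product detected by AlphaScreen with anti-H3K9me1 antibody, streptavidin donor and anti-rabbit IgG acceptor beads.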
# * marks the source's active call; other numbers are inactive results; ? = inconclusive; · = no result shown; [ ] = another dose, or the depositor's remark. The call rests on the fitted dose curve; in most records, active means well fitted curve in the direction sought with a large enough effect; inconclusive means small, poorly fitted or top-dose-only effect, or another doubt; inactive means no such curve, though single readings can be large; an effect the other way counts as inactive or inconclusive. Potency means the concentration at half of the fitted maximal effect.
SMILES,BAZ2B inh,JMJD2A Tudor,GLS inh,HP1b binding inh,G9a block
O=C(Cn1cnc2c(nnn2Cc2ccc(Cl)cc2)c1=O)NCC1CCCO1 (centres undefined),-2%,-18%,0%,15%,16%[12.7 µM]
COc1ccc(-c2nc3ccccn3c2Nc2ccccc2C)cc1,·,56µM*,·,?,·
CS(=O)(=O)c1nc(-c2ccco2)cc(C(F)(F)F)n1,-1%,·,·,·,32µM*
O=C(NCc1nnc(SCC(=O)N2CCC(Cc3ccccc3)CC2)o1)c1ccccc1F,-5%,-24%,-4%,12%,45µM*
N=c1c(S(=O)(=O)c2ccccc2)cc2c(=O)n3ccccc3nc2n1C1CCCCC1,·,?,3%,?,·
CCN(CC)CCN1C(=O)c2oc3ccccc3c(=O)c2C1c1cccc(Br)c1 (centres undefined),-31%,-18%,7%,5%,50µM*
O=[N+]([O-])c1ccc(CSc2nc3ccccc3[nH]2)cc1,-38%,-11%,-11%,21%,28µM*
COc1cc2c(cc1OC)CN(C(=O)CCNC(=O)c1ccccc1Cl)CC2,·,-6%,0%,19%,·
O=C(Nc1ccccc1)OCCc1ccccn1,·,-14%,7%,12%,·
CC12CCC(C(=O)N(CCCCN3CCN(c4ccccn4)CC3)C1=O)C2(C)C (centres undefined),-38%,-7%,1%,24%,-6%[0.501 µM]
COc1ccccc1N1CCN(C(=S)Nc2ccc3nc(N4CCOCC4)cc(C)c3c2)CC1,·,?,?,?,56µM*
CCOC(=O)N1CCN(C(=O)C(=O)NNC(=O)COc2ccc(Cl)c(C)c2)CC1,-35%,3%,7%,42%,0%
COc1ccc(CN(C)CC(=O)NC(C)c2ccccc2)cc1OC (centres undefined),-13%,-13%,-20%,19%,8%[59 µM]
Cc1ccc(NCC(O)C(O)C(O)CO)cc1C (centres undefined),-25%,-24%,14%,18%,?
Cc1nn(CC(=O)NCCc2ccco2)c(=O)c2nn(-c3ccccc3)c(C)c12,?,-33%,-3%,4%[57 µM],?
COc1ccc(Nc2cc(C(=O)NCCCN3CCOCC3)c3ccccc3n2)c(OC)c1,-29%,?,25%,27%,17%[12.7 µM]
CC(C)(C)c1nnc(N/N=C/c2ccccc2O)n(N)c1=O,20µM*,22µM*,28%,20%,78%[59 µM]
O=C(COC(=O)C1CC(=O)N(c2ccc3c(c2)OCCO3)C1)NC1CCCc2ccccc21 (centres undefined),-32%,-9%,-4%,21%,79µM*
CCOC(=O)N1CCN(C(=O)C2CCCN(Cc3nc(-c4ccc(Cl)cc4)oc3C)C2)CC1 (centres undefined),2%,-15%,0%,63%,?
CCOC(=O)C1(O)CSc2nc3sc(C(=O)O)c(C)c3c(=O)n21 (centres undefined),?,-12%,16%,15%,?
O=C(NCCO)Nc1ccc2nc(-c3ccco3)c(-c3ccco3)nc2c1,3.2µM*,·,·,·,·
COCCCN=Cc1c(C)[nH]n(-c2ccc(Br)cc2Br)c1=O,·,-16%,-2%,-5%,50µM*
O=C(CCC(=O)N1CCN(S(=O)(=O)c2ccc3ccccc3c2)CC1)Nc1cc(Cl)cc(Cl)c1,-10%,-11%,-9%,65%,2%
O=C(O)c1ccc(-c2cccc(Cl)c2)o1,·,-24%,2%,10%,·
COc1ccc(C2(CNC(=O)c3cccc([N+](=O)[O-])c3)CCOCC2)cc1OC,10%,56µM*,-26%,0%,-4%[59 µM]
SMILES,BAZ2B inh,JMJD2A Tudor,GLS inh,HP1b binding inh,G9a block
O=C(N/N=C/c1cc([N+](=O)[O-])ccc1O)c1cc(-c2ccccc2)nc2ccccc12,32µM*,?,-1%,9%,?
O=C(NCCCCCCCN1CCCCCCC1)C(C1CCCCC1)C1CCCCC1,·,-17%,12%,-4%,·
Cc1ccc(S(=O)(=O)N2CCOCC2)cc1C(=O)NCc1ccco1,3%,-7%,-1%,23%,-16%[59 µM]
O=C(CSc1nc2ccccc2s1)NNC(=S)Nc1ccccc1,1%,-14%,14%,5%,3.5µM*
Clc1cc2cccnc2c2ccccc12,63%,28%,6%,71%,-25%[59 µM]
COc1cc(OC)c(OC)cc1CN1CCN(Cc2ccc(SC)cc2)CC1,40µM*,20µM*,4%,?,3.2µM*
CCN1CCN(C(=S)NC(=O)/C=C/c2cccs2)CC1,-3%,-10%,13%,28%,50µM*
O=c1c2[nH]c3ccccc3c2ncn1Cc1cccnc1,-13%,-12%,-9%,20%,-18%
Cc1oc(-c2cc(F)ccc2F)nc1CN1CCN(c2cnccn2)CC1,71µM*,-20%,-7%,26%,·
Cc1ccccc1S(=O)(=O)/N=C(/Nc1c(C)n(C)n(-c2ccccc2)c1=O)c1ccccc1,18%,-1%,-5%,24%,57%
CCOC(=O)CSc1nc2sc3c(c2c(=O)n1CC)CC(C)(C)OC3,6%,2%,-3%,14%,·
CCc1ccccc1NC(=O)NCc1ccc2c(c1)OCO2,1%,-22%,0%,18%,·
Cc1ccc(NC(=S)NCc2ccc3c(c2)cc(C)n3C)c(C)c1,?,22µM*,28%,?,-28%
Cc1occc1C(=O)NCCCCNC(=O)c1ccoc1C,3%,-9%,-4%,26%,12%[59 µM]
COc1ccc(Nc2ccc(OC)cc2)cc1,20µM*,50µM*,30%,40µM*,·
O=C(NCCNC(=O)c1ccccc1Cl)c1ccco1,16%,79µM*,-5%,-3%,50µM*
Cc1c(OCC(=O)Nc2cccnc2)ccc2c3c(c(=O)oc12)CCC3,-15%,1%,1%,27%,16%
O=C(COC(=O)C(Cc1ccccc1)NC(=O)c1cccs1)NCc1ccccc1 (centres undefined),-2%,2%,-12%,34%,-5%[12.7 µM]
O=C(CNCc1ccccn1)N1CCc2ccccc2C1,4µM*,?,6%,9%,-107%[59 µM]
Cc1cccn2c(=O)c3cc(C(N)=S)c(=N)n(CCCOC(C)C)c3nc12,-7%,?,?,-1%,?
COc1ccc(OCc2cc(C(=O)O)c(C)o2)cc1,79µM*,·,·,·,45µM*
O=C(O)/C=C/C(=O)NCc1ccccn1,?,6%,6%,37%,45µM*
Cn1ncc(Br)c1C(=O)N1CCCCCC1,4%,-2%,7%,13%,32µM*
Cc1nc(C(=O)NC2CC2)sc1C1(C)CC(c2cccc([N+](=O)[O-])c2)=NO1 (centres undefined),-5%,-17%,-3%,23%,3%[12.7 µM]
CCN(Cc1ccccc1)Cc1c(F)cccc1F,·,20µM*,6%,?,?
CC(C)(C)S(=O)(=O)/C(C#N)=C/c1sccc1C1OCCO1,-13%,71µM*,-20%,-11%,0%
Cc1ccc(OCC(=O)Nc2c(C(=O)c3ccccc3)oc3ccccc23)cc1C,5%,0%,3%,45%,7%[59 µM]
C[C@H]1CN([C@@H](C)CO)C(=O)Cc2cc(NC(=O)Cc3ccccc3)ccc2O[C@H]1CN(C)C(=O)Nc1cccc2ccccc12,·,-24%,11%,26%,·
